Several values for one entry are separate records, joined by “and”; a condition that tells them apart may be missing. Equal values may be shown once. Where a name gives a salt, the structure may show the parent alone.
The molecules below were run on LOC_OS03G12390-cb001 (assay: thermal shift delta Tm vs DMSO control; higher = stronger stabilization (binding)). Conditions: 12.5 µM; protein concentration 2 µM.
Summary of the method: (§1)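 The melting temperature shift given here is a triplicate mean, measured against protein that received only DMSO. Melting temperatures came from Boltzmann fits of differential scanning fluorimetry data on E. coli-expressed, purified rice kinase domain constructs. Each 19.5 μl well contained 2 μM kinase, 100 mM potassium phosphate pH 7.5, 150 mM NaCl, 10% glycerol, 5 × SYPRO Orange and compound in DMSO. Plates were scanned from 25°C to 95°C at 0.05°C/s.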
With `N#Cc1cccc(-c2c[nH]c3ncnc(N4CCOCC4)c23)c1` the “thermal shift delta Tm” value was 3.14 °C.
With `Cc1ccc2nc(NCCN)c3ncc(C)n3c2c1` the “thermal shift delta Tm” value was -0.09 °C.
With `C[C@@H]1CCN(C(=O)CC#N)C[C@@H]1N(C)c1ncnc2[nH]ccc12` the “thermal shift delta Tm” value was 0.19 °C and 0.26 °C.
`Cc1nc(NC(=O)N2CCC[C@H]2C(N)=O)sc1-c1ccnc(C(C)(C)C(F)(F)F)c1` [Alpelisib (BYL719)] was tested, and the “thermal shift delta Tm” value was 0.2 °C.
In the case of `CNc1nc(Nc2cn(C(C)(C)C#N)nc2C)ncc1C(F)(F)F`, the “thermal shift delta Tm” value is reported as 0.28 °C.
With `O=C(Nc1c[nH]nc1-c1nc2ccc(CN3CCOCC3)cc2[nH]1)NC1CC1` the “thermal shift delta Tm” value was 7.72 °C.
In the case of `N#Cc1ccc(-c2c(-c3ncn[nH]3)sc(N3CCOCC3)c2C#N)c(F)c1`, the “thermal shift delta Tm” value is reported as 0.25 °C.
`Oc1cccc(-c2nc(N3CCOCC3)c3oc4ncccc4c3n2)c1` was tested, and the “thermal shift delta Tm” value was 0.43 °C.
In the case of `CN(C)C/C=C/C(=O)Nc1ccc(C(=O)Nc2cccc(Nc3ncc(Cl)c(-c4c[nH]c5ccccc45)n3)c2)cc1`, the “thermal shift delta Tm” value is reported as 10.8 °C.
In the case of `CCNC(=O)Nc1ccc(-c2nc(N3CCOC[C@@H]3C)c3c(n2)C(C)(C)S(=O)(=O)C3)cc1`, the “thermal shift delta Tm” value is reported as 0.06 °C.
For `CNC(=O)c1cc(Oc2ccc3nc(N[C@@H]4CCCC[C@H]4O)sc3c2)ccn1`, the “thermal shift delta Tm” value was 0.22 °C.
With `CN(C)CCOc1ccc(-c2nc(-c3ccncc3)c(-c3ccc4c(c3)CC/C4=N\O)[nH]2)cc1` the “thermal shift delta Tm” value was -0.23 °C.
In the case of `Cc1ccc(NC(=O)c2cccc(N(C)C)c2)cc1NC(=O)c1ccc(O)cc1`, the “thermal shift delta Tm” value is reported as 0.34 °C.

The molecules below were run on LOC_OS03G27990-cb004 in the same assay as above. Conditions: 12.5 µM; protein concentration 2 µM.
Summary of the method: as §1
For `COc1cc(Nc2ncc(F)c(Nc3ccc4c(n3)NC(=O)C(C)(C)O4)n2)cc(OC)c1OC`, the “thermal shift delta Tm” value was 2.62 °C.
With `Cc1ccc(-n2nc(C(C)(C)C)cc2NC(=O)Nc2ccc(OCCN3CCOCC3)c3ccccc23)cc1` [Doramapimod (BIRB 796)] the “thermal shift delta Tm” value was 0.31 °C.
For `CC#CC(=O)N1CC[C@@H](n2c(=O)n(-c3ccc(Oc4ccccc4)cc3)c3c(N)ncnc32)C1` [ONO-4059 (GS-4059) hydrochloride], the “thermal shift delta Tm” value was 0.44 °C.
For `O=C(NC[C@H](O)CO)c1ccncc1Nc1ccc(I)cc1F`, the “thermal shift delta Tm” value was 0.19 °C.
`CO[C@H]1C[C@@H]2CC[C@@H](C)[C@@](O)(O2)C(=O)C(=O)N2CCCC[C@H]2C(=O)O[C@H]([C@H](C)C[C@@H]2CC[C@@H](O)[C@H](OC)C2)CC(=O)[C@H](C)/C=C(\C)[C@@H](O)[C@@H](OC)C(=O)[C@H](C)C[C@H](C)/C=C/C=C/C=C/1C` [Rapamycin (Sirolimus)] was tested, and the “thermal shift delta Tm” value was 0.16 °C.
With `COc1c(C)c(C(=O)c2ccc(N)c(C(=O)O)c2)n2ccccc12` the “thermal shift delta Tm” value was 0.21 °C.
In the case of `CC(C)CC(=O)Nc1n[nH]c2c1CN(C(=O)C1CCN(C)CC1)C2(C)C`, the “thermal shift delta Tm” value is reported as 0.15 °C.
With `COc1cc2ncnc(Nc3ccc(O)c(Br)c3)c2cc1OC` the “thermal shift delta Tm” value was 2.33 °C.
With `CCN(CC)CCCC(C)Nc1nc(C)cc(Nc2ccc3nc(C)cc(N)c3c2)n1` (stereo not given) the “thermal shift delta Tm” value was 0.33 °C.
`Cc1cc(NC(=O)c2cccc(NC(=O)/C=C/CN(C)C)c2)ccc1Nc1nccc(-c2cccnc2)n1` was tested, and the “thermal shift delta Tm” value was 0.81 °C.
`COc1cc2ncnc(Nc3cccc(Cl)c3F)c2cc1OC(=O)N1CCN(C)C[C@H]1C` was tested, and the “thermal shift delta Tm” value was 0.33 °C.
For `Cc1ccc(C(=O)Nc2ccc(Oc3cc4cnn(C)c4cc3-c3cn[nH]c3)c(F)c2)c(=O)n1-c1ccc(F)cc1`, the “thermal shift delta Tm” value was 0.79 °C.
For `CC#CC(=O)N1CCC[C@H]1c1nc(-c2ccc(C(=O)Nc3ccccn3)cc2)c2c(N)nccn12` [Acalabrutinib (ACP-196)], the “thermal shift delta Tm” value was 0.24 °C.
In the case of `Nc1ncccc1-c1nc2ccc(-c3ccccc3)nc2n1-c1ccc(C2(N)CCC2)cc1` [Miransertib (ARQ 092) HCl], the “thermal shift delta Tm” value is reported as 0.04 °C.
With `Cc1cc(C(C)Nc2ccccc2)c2nc(N3CCOCC3)cc(=O)n2c1` (stereo not given) the “thermal shift delta Tm” value was 0.21 °C.
With `COc1cc2nccc(Oc3ccc(NC(=O)C4(C(=O)Nc5ccc(F)cc5)CC4)cc3)c2cc1OC` [Cabozantinib malate (XL184)] the “thermal shift delta Tm” value was 0.34 °C.
With `COC(=O)N[C@@H](C)CNc1nccc(-c2cn(C(C)C)nc2-c2cc(Cl)cc(NS(C)(=O)=O)c2F)n1` [Encorafenib (LGX818)] the “thermal shift delta Tm” value was 0.34 °C.
With `COc1ccc(C(=O)Nc2sc3c(c2C(N)=O)CCCC3)cc1OC` the “thermal shift delta Tm” value was 0.12 °C.
With `CN1C(=O)[C@@H](NC(=O)c2n[nH]c(Cc3ccccc3)n2)COc2ccccc21` the “thermal shift delta Tm” value was 0.38 °C.
`Nc1nccc(Oc2ccc(NC(=O)c3c[nH]cc(-c4ccc(F)cc4)c3=O)cc2F)c1Cl` was tested, and the “thermal shift delta Tm” value was 0.24 °C.
In the case of `COc1cc2c(c(OC)c1OC)-c1c(cc3c(c1OC)OCO3)CC(C)C(C)C2` (stereo not given) [Schisandrin B (Sch B)], the “thermal shift delta Tm” value is reported as 0.05 °C.
With `COC(=O)c1ccc2c(c1)NC(=O)/C2=C(\Nc1ccc(N(C)C(=O)CN2CCN(C)CC2)cc1)c1ccccc1` [Nintedanib (BIBF 1120)] the “thermal shift delta Tm” value was 1.25 °C.
`O=C(Nc1ccccc1C(=O)NC1CCCCNC1=O)c1cc2ccccc2s1` (stereo not given) was tested, and the “thermal shift delta Tm” value was 0.15 °C.
`Cc1cc(C)c(/C=C2\C(=O)Nc3ccccc32)[nH]1` [Semaxanib (SU5416)] was tested, and the “thermal shift delta Tm” value was 1.72 °C.
`N#Cc1cccc(-c2c[nH]c3ncnc(N4CCOCC4)c23)c1` was tested, and the “thermal shift delta Tm” value was 0.37 °C.
In the case of `Cc1ccc2nc(NCCN)c3ncc(C)n3c2c1`, the “thermal shift delta Tm” value is reported as 0.55 °C.
With `C[C@@H]1CCN(C(=O)CC#N)C[C@@H]1N(C)c1ncnc2[nH]ccc12` the “thermal shift delta Tm” value was 0.12 °C and 0.5 °C.
In the case of `Cc1nc(NC(=O)N2CCC[C@H]2C(N)=O)sc1-c1ccnc(C(C)(C)C(F)(F)F)c1` [Alpelisib (BYL719)], the “thermal shift delta Tm” value is reported as 0.55 °C.
In the case of `CNc1nc(Nc2cn(C(C)(C)C#N)nc2C)ncc1C(F)(F)F`, the “thermal shift delta Tm” value is reported as 0.39 °C.
In the case of `O=C(Nc1c[nH]nc1-c1nc2ccc(CN3CCOCC3)cc2[nH]1)NC1CC1`, the “thermal shift delta Tm” value is reported as 6.08 °C.
In the case of `N#Cc1ccc(-c2c(-c3ncn[nH]3)sc(N3CCOCC3)c2C#N)c(F)c1`, the “thermal shift delta Tm” value is reported as 0.22 °C.
With `Oc1cccc(-c2nc(N3CCOCC3)c3oc4ncccc4c3n2)c1` the “thermal shift delta Tm” value was 0.03 °C.
`CN(C)C/C=C/C(=O)Nc1ccc(C(=O)Nc2cccc(Nc3ncc(Cl)c(-c4c[nH]c5ccccc45)n3)c2)cc1` was tested, and the “thermal shift delta Tm” value was 4.72 °C.
For `CCNC(=O)Nc1ccc(-c2nc(N3CCOC[C@@H]3C)c3c(n2)C(C)(C)S(=O)(=O)C3)cc1`, the “thermal shift delta Tm” value was 0.16 °C.
In the case of `CNC(=O)c1cc(Oc2ccc3nc(N[C@@H]4CCCC[C@H]4O)sc3c2)ccn1`, the “thermal shift delta Tm” value is reported as 0.15 °C.
With `CN(C)CCOc1ccc(-c2nc(-c3ccncc3)c(-c3ccc4c(c3)CC/C4=N\O)[nH]2)cc1` the “thermal shift delta Tm” value was 0.06 °C.
In the case of `Cc1ccc(NC(=O)c2cccc(N(C)C)c2)cc1NC(=O)c1ccc(O)cc1`, the “thermal shift delta Tm” value is reported as 0.26 °C.

From the supplement of paper PMC9694430
